Screens (PubChem BioAssay)
Hits are enriched below; roughly 0.93% of the tested compounds scored in any of these assays.
HUVEC tox IL1B: toxic to HUVEC cells under IL-1B stimulation | cell count reduction, % at 2 µM | AID 845 | HUVEC cell count loss, Hoechst imaging, IL-1B stimulated | 0.41% of 94,000 active;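 active = cell count reduction more than 3 SD above the screen-wide mean, cut at about 70% in these data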;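 also: normalized per plate to untreated control cells as the no-loss baseline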
Phagocyt inh: macrophage phagocytosis inhibition; J774A.1 macrophage IgG-bead phagocytosis, imaging; inhibition, % at 5 µM; 0.07% of 110,000 active;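 active = inhibition above the mean of the plate negative controls plus 5 SD, cut at about 13% in these data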;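 also: phagocytic index as fraction of beads internalized from green versus red external bead signal; plate controls were DMSO negative control for no effect and cytochalasin-D positive control for full effect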
HUVEC tox TNFa: toxic to HUVEC cells under TNF alpha stimulation; HUVEC TNFalpha-stimulated, Hoechst cell count, imaging; cell count reduction, % at 2 µM; 0.17% of 93,000 active; AID 848;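 active = cell count reduction exceeding the screen mean by over 5 SD, scaled to untreated wells per plate, cut at about 78% in these data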;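 also: cells counted after 24 h of TNF alpha exposure following the 1 h pretreatment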
NFkB transloc pot: enhances IL-1B driven NFkB nuclear translocation; HUVEC IL-1B NFkB p65 nuclear translocation imaging; 0.3% of 94,000 active; activation, % at 2 µM;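 active = activation above 40%, about the mean plus 3 SD, also judged a hit on visual image review; inconclusive = activation above 40% but not a hit on visual review; inactive = activation not above 40% and no visual hit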;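 also: percent activation is computed from the nuclear over cytoplasmic p65 intensity ratio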
NFkB transloc inh: blocks IL-1B driven NFkB nuclear translocation in HUVEC cells; 0.43% of 94,000 active; HUVEC IL-1B NFkB p65 nuclear translocation imaging; inhibition, % at 2 µM;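 active = inhibition above about 30% together with a positive call from visual inspection of the well image, limit read from the data; inconclusive = inhibition above a set limit but visual check negative; inactive = inhibition not above a set limit, visual check negative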;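 also: nuclear over cytoplasmic p65 intensity ratio measured by imaging; 0% = IL-1B stimulated DMSO wells and 100% = unstimulated DMSO wells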
* = called active by the depositor; ? = inconclusive; . = not tested or not shown; [ ] = another dose, or the depositor's remark.

SMILES	HUVEC tox IL1B	Phagocyt inh	HUVEC tox TNFa	NFkB transloc pot	NFkB transloc inh
Cc1cc2ccccc2n1CCNC(=O)c1cccs1	37	-2	7	-59	59*
O=C(NCC(F)(F)F)Nc1cccnc1	90*	.	-5	-77	77*
O=C(CCOc1ccccc1)NCC(c1ccco1)N1CCCCC1 (stereo not given)	-73	-1	-31	-6	6
Cc1cc(=O)c2ccc3ccccc3c2[nH]1	-37	-2	-14	9	-9
Cc1nn(C)c(C(=O)Nc2ccc(Br)cc2F)c1Br	.	8	.	.	.
Cn1nc([N+](=O)[O-])nc1Oc1ccc(C(C)(C)C)cc1	.	-2	.	.	.
CCNS(=O)(=O)c1ccc(OC)c(C)c1	83*	1	-33	-63	63*
CN(Cc1cnn(C)c1)C(=O)C1CCCCC1C(=O)O (stereo not given)	-36	.	-20	2	-2
Cc1noc(C)c1COc1ccc(C(=O)OCC(=O)Nc2ccc3ccccc3c2)cc1	92*	0	7	4	-4
O=C(Nc1ccccc1C(=O)NC(Cc1c[nH]c2ccccc12)C(=O)O)c1ccco1 (stereo not given)	-6	0	3	13	-13
CCCN(CC1CC1)C(=O)CSc1nnc(-c2cc(-c3cccs3)nc3ccccc23)o1	-8	-1	-13	11	-11
O=C(N/N=C\c1cc(Br)cs1)C1COc2ccccc2O1 (stereo not given)	5	0	-2	-7	8
O=C(O)CC1Sc2ccccc2NC1=O (stereo not given)	.	-1	.	.	.
CC[n+]1c(/C=C/C=C/N(C(C)=O)c2ccccc2)sc2cc(OC)ccc21	.	70*[fluoresces]	.	.	.
CC1(C)CC(=O)C=C(Nc2ccc(S(N)(=O)=O)cc2)C1	8	-4	-4	-34	34*
O=S(=O)(c1ccc2c(c1)C(=NO)c1cc(S(=O)(=O)N3CCCCC3)ccc1-2)N1CCCCC1	-7	6	90*	-7	7
COc1ccc(C(=O)N2CCCCC2)cc1S(=O)(=O)Nc1cccc(C(=O)O)c1	-7	.	0	3	-3
CC1(C)C=C(c2ccc(O)cc2)CC(C)(C)N1	-44	-1	-22	-45	45*
COC(=O)c1nn(-c2ccccc2)c(=O)cc1Oc1ccccc1	-105	-1	-9	2	-2
O=C(O)c1ccc(C(=O)O)c(C(=O)c2ccccc2)c1	80*	0	-28	-19	19
N#Cc1c(SCC(N)=O)nc2c(c1-c1ccc(OCc3ccccc3)cc1)CCCC2	86*	.	-36	3	-3
CCOC(=O)c1ccc(Nc2nc(C(=O)OCC)nc3ccccc23)cc1	84*	.	-41	-3	3
Fc1ccccc1C(c1nnnn1C1CCCC1)N1CCN(Cc2ccccc2)CC1 (stereo not given)	88*	.	-2	-77	77*
CC(C)NCC(O)COc1ccc2c(c1)CCC2 (stereo not given)	.	-10	.	.	.
Cc1ccc(C)c(/C(O)=C2/C(=O)C(=O)N(CCN3CCOCC3)C2c2ccc(C)o2)c1 (stereo not given)	-6	-2	-12	107*	-107
SMILES	HUVEC tox IL1B	Phagocyt inh	HUVEC tox TNFa	NFkB transloc pot	NFkB transloc inh
Cc1ccc(-c2cc(-c3nnc(SCC(=O)NCC(C)C)n3N)c3ccccc3n2)cc1	-2	0	-8	43*	-43
CC(C)CN1C(=O)c2ccccc2C1(O)Cc1ccccc1 (stereo not given)	-19	.	-3	1	-1
COc1ccc(/C=N/NC(=O)c2cccc(COCC(F)(F)C(F)F)c2)cc1	.	-4	.	.	.
CCC(=O)Nc1cccc(NC(=O)c2cc3ccccc3o2)c1	-15	0	87*	27	-27
COC(=O)c1cc2c(cc1NC(=O)CSCCc1ccccn1)OCO2	.	0	.	.	.
O=S(=O)(NCc1cccnc1)c1ccc(Cl)s1	90*	.	37	-59	59*
Cn1nnc(NC(=O)c2ccccc2)n1	-11	.	-18	0	0
O=C(CSc1nnc(CNc2ccc(F)cc2)o1)N1c2ccccc2Sc2ccccc21	7	.	4	12	-12
Cc1ccc(NS(=O)(=O)c2ccc(OCC(=O)NCc3cccnc3)cc2)cc1	.	-4	.	.	.
CCc1nnc(NC(=O)CCC(=O)N2CCCC2)s1	21	0	4	79*	-79
CCOc1ccc2ccccc2c1/C=N/NC(=O)CC1(C)OCCCO1	.	2	.	.	.
Cc1nn(Cc2n[nH]c(=S)n2Cc2ccccc2)c(C)c1Cl	26	1	-6	-5	5
CCOC(=O)c1c(NC(=O)COC)sc(C)c1C	-25	.	7	49*	-49
N#Cc1ccc(CSc2nnc(-c3cnccn3)o2)cc1	-15	0	-19	8	-8
O=C(c1sc2ccccc2c1Cl)N(Cc1ccccc1)C1CCS(=O)(=O)C1 (stereo not given)	10	0	-3	-66	66*
Cc1cc(/C=C2\SC(=Nc3ccccc3)NC2=O)c(C)n1-c1ccc(S(N)(=O)=O)cc1	10	.	34	-13	13
COC(=O)Nc1sccc1C(=O)Nc1sccc1C(=O)OC	-18	0	-1	7	-7
CCOC(=O)c1ccc(OCc2c(C)noc2C)cc1	-1	0	-11	21	-21
Cc1cc(S(=O)(=O)Nc2ccc(F)cc2)c(C)s1	89*	-1	-10	-12	12
COc1ccc(N2CCN(C(=O)CSc3nnc4c(C)cc5cc(C)ccc5n34)CC2)cc1	92*	-2	-14	-24	24
O=C(CCN1C(=O)C2C3C=CC(C3)C2C1=O)Nc1c(F)cccc1F (stereo not given)	-21	.	94*	-10	10
Cc1nnc(NC(=O)c2ccccc2C(=O)O)s1	-3	2	-8	-9	9
COc1ccc(Cc2noc(COc3ccc(Cl)cc3)n2)cc1	1	.	5	-1	1
O=C(Nc1ccc(N2CCOCC2)cc1)c1ccc2nc(-c3ccco3)c(-c3ccco3)nc2c1	11	-1	1	29	-29
Cc1sc2ncn(CCn3cnc4sc(C)c(C)c4c3=O)c(=O)c2c1C	9	0	7	-57	57*
SMILES	HUVEC tox IL1B	Phagocyt inh	HUVEC tox TNFa	NFkB transloc pot	NFkB transloc inh
CCc1cc(C(=O)NNC(=S)NCC2CCCO2)cs1 (stereo not given)	5	.	-24	0	0
CC(=O)C1=C(C)OC(N)=C(C#N)C1c1cc2cc(C)c(C)cc2nc1Cl (stereo not given)	-18	0	-17	43*	-43
Cc1nnc(SCc2ccon2)n1-c1ccccc1	-7	.	0	-1	1
O=C(CCn1cnc2ccccc2c1=O)Nc1nc2c(s1)CCCC2	-35	41*[artifact]	7	-3	3
CCC1CCCCN1C(=O)CSc1nnc(-c2ccc(Cl)cc2)o1 (stereo not given)	7	1	-2	4	-4
COc1ccc(S(=O)(=O)N(CC(N)=O)C2CCCCC2)cc1Cl	93*	-1	-13	25	-25
Cc1cc(C(=O)Cn2ncc(Cl)c(Cl)c2=O)c(C)n1CC(F)(F)F	.	-11	.	.	.
CN(Cc1ccccc1)C(=O)c1ccccc1NC(=O)c1ccco1	88*	.	-2	42*	-42
